# Data taken from publication PMC6925144, “A prospective compound screening contest identified broader inhibitors for Sirtuin 1” (Scientific Reports, 2019).
# In all, about 3,200 compounds were measured (“TSA(without NAD+) / Primary screening (TSA) / delta Tm (K)”: median about -0.07, highest 2% from about 0.37 on). The entries come from a sample that favours the highest values as a whole.
# Molecular target: NAD-dependent deacetylase Sirtuin 1 (human, UniProt Q96EB6)
# Test: primary screen, delta tm
# Parameters: single well (n = 1)
# Settings: 10 µM
# Method in brief: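 Thermal shift of Sirtuin 1 measured without NAD+, compound at 10 µM (n = 1); value is ΔTm, with hits defined as ΔTm > 0.45 K or < −1.5 K. Hits retested at 5, 10, 20 µM (n = 4) and counterscreened on bovine carbonic anhydrase and ABL1 SH2 domain.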
# NAD-dependent deacetylase Sirtuin 1, sequence (Q96EB6 2-747 limits assumed): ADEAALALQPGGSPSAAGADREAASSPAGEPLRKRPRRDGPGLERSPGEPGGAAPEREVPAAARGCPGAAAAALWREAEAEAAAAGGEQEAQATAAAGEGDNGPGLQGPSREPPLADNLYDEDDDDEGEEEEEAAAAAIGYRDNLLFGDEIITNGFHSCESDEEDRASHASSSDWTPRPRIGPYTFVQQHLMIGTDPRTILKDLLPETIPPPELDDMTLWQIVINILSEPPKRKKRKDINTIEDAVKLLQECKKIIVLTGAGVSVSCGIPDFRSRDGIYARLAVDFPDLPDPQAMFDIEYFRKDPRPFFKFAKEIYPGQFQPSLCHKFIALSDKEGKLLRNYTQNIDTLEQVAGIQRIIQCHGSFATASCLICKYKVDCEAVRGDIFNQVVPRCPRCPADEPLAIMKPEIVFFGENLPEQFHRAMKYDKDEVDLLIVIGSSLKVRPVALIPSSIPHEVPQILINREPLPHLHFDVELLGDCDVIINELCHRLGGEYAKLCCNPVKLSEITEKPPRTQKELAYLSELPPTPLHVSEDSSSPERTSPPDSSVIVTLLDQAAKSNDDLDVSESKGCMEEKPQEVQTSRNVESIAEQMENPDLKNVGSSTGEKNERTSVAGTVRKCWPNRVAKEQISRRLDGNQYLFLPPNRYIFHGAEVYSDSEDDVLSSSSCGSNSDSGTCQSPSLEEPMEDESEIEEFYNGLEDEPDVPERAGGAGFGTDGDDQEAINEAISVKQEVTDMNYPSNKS
row,SMILES,TSA(without NAD+) / Primary screening (TSA) / delta Tm (K)
1,O=C(Cn1[nH]c(=O)c2ccccc2c1=O)NC1CCCc2ccccc21 (stereo not drawn),0.19 K
2,CCOc1ccc(/C=C(/C#N)C(=O)c2c[nH]c3cc(F)ccc23)cc1,0.06 K
3,Cn1c2ccccc2c2cc(S(=O)(=O)NCc3cccc(NC(=O)C4CC4)c3)ccc21,-0.03 K
4,Cn1ncc2c(=O)n(CC(=O)N3CCCc4c(C(N)=O)cccc43)cnc21,-0.18 K
5,COc1ccc(NC(=O)COc2ccc(C(=O)NCC34CC5CC(CC(C5)C3)C4)cc2OC)cc1,-0.34 K
6,CC(O)CC(C)(C)CNC(=O)Nc1ccc(F)cc1 (stereo not drawn),-0.13 K
7,O=C(CCc1c[nH]c2ccccc12)NCCc1ccco1,-0.05 K
8,Cc1ccc2c(c1)c(=O)n(C)c1nnc(CN3CCc4ccccc4C3)n21,-0.32 K
9,NC(=O)c1c(NC(=O)C2CCN(c3ncc(C(F)(F)F)cc3Cl)CC2)sc2c1CCC2,0.39 K
10,CCc1c(C)c(C#N)c2nc3ccccc3n2c1Cl,-0.08 K
11,Cc1nn(CC(=O)N2CCC(N3CCCC3C(N)=O)CC2)cc1-c1ccccc1 (stereo not drawn),-0.22 K
12,O=C(C1=C(O)C(=O)N(CCCN2CCOCC2)C1c1ccco1)c1cc2ccccc2o1 (stereo not drawn),0.02 K
13,COc1ccc(N(C)S(=O)(=O)c2cccc(C(=O)Nc3cccc(Br)c3)c2)cc1,0.38 K
14,O=C(CCc1c[nH]c2ccccc12)Nc1ccc2nc[nH]c(=O)c2c1,0.26 K
15,Cc1ccc(N(C)S(=O)(=O)c2cccc(C(=O)Nc3ccc4c(c3)C(=O)N(C)C4=O)c2)cc1,0.45 K
16,C=CCOc1cccc(C2C(C(=O)c3ccco3)=C(O)C(=O)N2CCCN2CCOCC2)c1 (stereo not drawn),-0.08 K
17,O=C(COc1ccccc1C(=O)Nc1ccc(S(=O)(=O)Nc2nccs2)cc1)Nc1cccc(C(F)(F)F)c1,0.98 K
18,CC(=O)Nc1ccc(NC(=O)c2cccc(C(N)=O)c2)cc1C,-0.07 K
19,CN1CCCN(c2ccc(NC(=O)NCCCNC(=O)c3cccc(O)c3)cc2F)CC1,0.02 K
20,COc1ccc(Br)cc1/C=C1/Cc2ccccc2C1=O,-0.08 K
21,Cc1sc2nc(-c3cccnc3)nc(N3CCC(C(N)=O)CC3)c2c1C,0.25 K
22,COc1cccc(C2C(C(=O)c3ccc(Cl)cc3)=C(O)C(=O)N2CCCN2CCOCC2)c1 (stereo not drawn),-0.12 K
23,O=c1onc(-c2cnccn2)n1Cc1nc2cc([N+](=O)[O-])ccc2o1,-0.12 K
24,CN(c1ccccc1)S(=O)(=O)c1cccc(NC(=O)c2ccc(C(N)=O)cc2)c1,0.02 K
25,O=C(NO)c1cccc(C(F)(F)F)c1,-0.13 K
26,Cc1ccc(N(C)S(=O)(=O)c2cccc(C(=O)Nc3ccncc3)c2)cc1,-0.18 K
27,O=C1CCc2cc(NC(=O)c3cccnc3)ccc2N1,-0.04 K

row,SMILES,TSA(without NAD+) / Primary screening (TSA) / delta Tm (K)
1,O=C(Nc1cccc(-c2nc(C3CC3)no2)c1)c1cccc(NC(=O)C2CCCCC2)c1,0.42 K
2,CC(Nc1ccnc(CC#N)c1)C(=O)N1CCCCC1C (stereo not drawn),-0.28 K
3,Cc1nc(COc2ccc(C(=O)Nc3ccc(S(=O)(=O)Nc4cccc(F)c4)cc3)cc2)cs1,0.09 K
4,Cc1ccc2c(CC(=O)Nc3ccccc3Cc3ccccc3)coc2c1,0.07 K
5,Cc1nc(N2CCC(C(N)=O)CC2)c2c3c(sc2n1)CCC3,0.07 K
6,Cc1ccc(-n2c(C)c(C)c3c(N)ncnc32)cc1,0.02 K
7,CS(=O)(=O)c1cccc(C(=O)N(Cc2ccccc2)c2ccccc2)c1,-0.13 K
8,Cc1nc2c(C(N)=O)ncn2c(C)c1CCC(=O)Nc1ccc(F)c(C(N)=O)c1,0.02 K
9,CC(OC(=O)c1cccc(S(=O)(=O)NCc2ccccc2)c1)C(=O)NC12CC3CC(CC(C3)C1)C2 (stereo not drawn),-0.03 K
10,NC(=O)c1cccc(NC(=O)c2cc3c(s2)-c2ccccc2CC3)c1,1.03 K
11,O=C1/C(=C/c2cnn(-c3ccccc3)c2)Oc2cc(O)ccc21,1.25 K
12,O=C1NC(=S)N/C1=C/c1ccc(-c2ccccc2F)o1,0.05 K
13,CN(c1cccc(Cl)c1)S(=O)(=O)c1cccc(C(=O)Nc2ncc(C(N)=O)s2)c1,0.37 K
14,Cc1sc2nc(CSc3ccccc3)nc(N3CCC(C(N)=O)CC3)c2c1C,0.52 K
15,Cc1ccc(OCC(O)Cn2c(C(F)(F)F)ccc(C(N)=O)c2=O)cc1 (stereo not drawn),-0.13 K
16,COc1ccc(N(C)S(=O)(=O)c2cccc(C(=O)Nc3ccc(Br)c(C(F)(F)F)c3)c2)cc1,0.62 K
17,O=C1/C(=C\c2ccc(Br)cc2)CC/C1=C/c1ccccc1OC(F)F,-0.08 K
18,COc1ccccc1NS(=O)(=O)c1ccc(NC(=O)CNC(=O)C23CC4CC(CC(C4)C2)C3)cc1,0.03 K
19,O=C1NC(=O)c2ccccc2/C1=C\NNC(=O)C12CC3CC(CC(C3)C1)C2,0.33 K
20,CC(NC(=O)COC(=O)CNC(=O)c1ccc(-c2ccccc2)cc1)C12CC3CC(CC(C3)C1)C2 (stereo not drawn),0.06 K
21,O=C(Nc1cccc(Cn2[nH]c(=O)ccc2=O)c1)c1cccc(Oc2ccccc2)c1,-0.13 K
22,Cc1ccc(C(=Nc2c(C)cc(C)cc2C)c2ccc(C)cc2)cc1,-0.04 K
23,CC(C)Oc1ccc(C(=O)C2=C(O)C(=O)N(CCCN3CCOCC3)C2c2ccncc2)cc1 (stereo not drawn),-0.07 K
24,NC(=O)C1CCCN(c2ncnc3sc4c(c23)CCCC4)C1 (stereo not drawn),-0.18 K
25,Cc1ccc(N(C)S(=O)(=O)c2cccc(C(=O)NNC(=O)c3ccncc3)c2)cc1,-0.08 K
26,O=C(Nc1cccc(S(=O)(=O)N2CCOCC2)c1)c1cn(-c2ccccc2)nc1-c1ccccc1,-0.02 K
27,COc1ccc(NC(=O)c2cccc(S(=O)(=O)N(C)c3ccc(OC)cc3)c2)cc1,0.03 K
